Bioassay records: PubChem BioAssay, Center for Chemical Genomics, University of Michigan
Dicer inh: inhibitors of Dicer pre-microRNA processing, primary screen, biochemical, cat-ELCCA, chemiluminescence. Endoribonuclease Dicer (Homo sapiens), Q9UPY3. cat-ELCCA pre-miR-21 Dicer processing; active compounds read high. z-score at 25 µM. 47,000 compounds, 6% hits. AID 1347074, 2019; in the data active = z-score above about 3, passing the limit was not always enough;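 note: higher signal means more uncleaved substrate so more Dicer inhibition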
Large screens that a line does not name were inactive. The full list was thinned out, with hits kept by preference.

Cc1ccc(N2C(=O)SC(Nc3ccc(C(=O)O)cc3)C2=O)cc1C (configuration not stated)	none
Cn1c(=O)c2[nH]c(NCc3ccco3)nc2n(C)c1=O	none
O=C(O)c1cccc2c1NC(c1ccccc1)C1C3CCC(C3)C21 (configuration not stated)	none
CC1CN(c2ccc(Oc3ccccc3)cc2)c2nc3c(c(=O)n(CC(=O)O)c(=O)n3C)n2C1 (configuration not stated)	none
CN(C)/C=N/c1nc2ccc(F)cc2s1	none
Clc1ccc(/C=N/Nc2ncn[nH]2)cc1	none
O=c1oc2ccc(NS(=O)(=O)c3ccc(F)cc3)cc2s1	Dicer inh 4.9
Cc1ccc(S(=O)(=O)N/N=C/c2ccc(Cl)cc2)cc1	none
CCOC(=O)c1ccc(-n2c(=S)[nH]c3ccccc32)cc1	none
Cc1ccn2cc(-c3ccccc3)cc2c1	none
NS(=O)(=O)c1ccc(CCNc2ncnc3nc[nH]c23)cc1	none
Cc1nn(-c2ccccc2)c(C)c1C=NN1CCN(Cc2ccccc2)CC1	none
CC(CO)(CO)NC(=S)Nc1ccc(F)cc1	Dicer inh 5.8
COC(=O)C1=NOC2C(=O)N(c3ccc(C)cc3)C(=O)C12 (configuration not stated)	Dicer inh 3.6
Cc1cccc(C(=O)c2ccccc2C(=O)O)c1	none
CC(=O)Nc1ccc([N+](=O)[O-])c(C(=O)O)c1	none
O=C(O)c1cc(Cl)ccc1Sc1ccccc1CO	none
COc1ccc(C2CC(=O)C3=C(C2)NC(C)=C(C(=O)OC(C)C)C3c2ccccc2C)cc1OC (configuration not stated)	none
Cc1cc(NC(=O)CSc2nc3c(c(C(F)(F)F)n2)CCc2ccccc2-3)no1	none
O=S(=O)(c1ccc(-c2cn3ccccc3n2)cc1)N1CCOCC1	none
Cc1nn(-c2ccc([N+](=O)[O-])cc2)c2[nH]c3ccccc3c(=O)c12	Dicer inh 4.16
Cc1nc2nc(C(F)(F)F)[nH]n2c(=O)c1Cc1ccc(Cl)cc1	none
COc1ccc(C2SCCN2S(=O)(=O)c2cccc(C)c2)cc1OC (configuration not stated)	none
N#Cc1nc(COc2cccc(Cl)c2)oc1N1CCCCC1	Dicer inh 3.9
C/C(=C\c1ccc(N)cc1)c1nc2ccccc2[nH]1	Dicer inh 3
Cc1ccc2nc(Cc3ccc(N)cc3)oc2c1	none
Nc1cccc(/C=C/c2nc3ccc(N)cc3[nH]2)c1	Dicer inh 3.7
Nc1cccc(-c2csc(N)n2)c1	none
COC(=O)C1=C(C)NC2=C(C(=O)CC(c3ccc(OC)c(OC)c3)C2)C1c1ccc(F)cc1 (configuration not stated)	Dicer inh 4.5
CC1=C(C(=O)OCCOC(C)C)C(c2coc3ccccc3c2=O)C2=C(CC(C)(C)CC2=O)N1 (configuration not stated)	none
O=C(NC(=S)NN1CCCCC1)c1csc([N+](=O)[O-])c1	none
O=C(O)CSCC(=O)NCC1COc2ccccc2O1 (configuration not stated)	none
CCCN1C(=O)C2(/C(=C(/O)c3ccc(C)c(F)c3)C(=O)C(=O)N2CCCN(C)C)c2ccccc21 (configuration not stated)	none
CC1CCN(S(=O)(=O)c2ccc3[nH]c(=O)[nH]c3c2)CC1	none
COC(=O)c1cc(=O)n2c(c1C(=O)c1ccc(Cl)cc1)SCC2	Dicer inh 5.61
NC(=O)CSc1nnc2ccccn12	none
CC(=O)Nc1ccc(S(=O)(=O)Nc2ccccc2N2CCOCC2)cc1Cl	none
CC(C)Oc1ccccc1Cn1c(=O)sc2ccccc21	none
O=C1/C(=C/c2ccco2)COC/C1=C\c1ccco1	none
C1CCc2c(c(N3CCOCC3)nc3sc4c(N5CCNCC5)nnnc4c23)C1	none
CC1=C(C(=O)OCCc2ccccc2)C(c2ccc(C)cc2)C2=C(CCCC2=O)N1 (configuration not stated)	none
COc1cccc(C(=O)Nc2nnc(C(F)(F)C(F)(F)C(F)(F)F)s2)c1	none
Cc1cc(N2C(=O)C3C4C=CC(C4)C3C2=O)no1 (configuration not stated)	Dicer inh 3.66
CCOC(=O)c1cnc2cc(C)ccn2c1=O	none
CC1=CC(C)C2(COC(=O)Nc3ccccc3)COC(c3ccccc3)C1C2C (configuration not stated)	none
CCOC(=O)N1CCC(NC(=O)c2cc(C)cc(C)c2)CC1	none
CCOC(=O)c1cnn(-c2cc(C(F)(F)F)cc(C(F)(F)F)c2)c1C	none
NNC(=O)Cc1ccc(Cl)c(Cl)c1	none
CC(=O)Nc1ncc(C(F)(F)F)cc1Cl	none
O=C(O)c1ccc(S(=O)(=O)c2cc(Cl)ccc2Cl)c([N+](=O)[O-])c1	none
Cc1ccc(S(=O)(=O)Nc2ccc(C)cc2NS(=O)(=O)c2ccc(F)cc2)cc1	Dicer inh 4.6
COC(=O)c1cc2c(s1)-c1cc(Cl)ccc1S(=O)(=O)C2	none
CO/N=C1\CCCc2c(C(=O)N/N=C/C(C)(C)C)sc(SC)c21	none
Cn1cnnc1SCC(=O)N1c2ccccc2CCc2ccccc21	none
Cc1ccc2oc(=O)n(Cc3ccccc3OC(C)C)c2c1	Dicer inh 5.1
Cc1cc(C)c(NS(=O)(=O)c2cc([N+](=O)[O-])ccc2C)c(C)c1	none
COc1ccc(-c2ccc(-c3noc(-c4cccc(OC)c4)n3)c(OC)n2)cc1	none
COc1ccc(Nc2cc(C)nc3ccc(OC)cc23)cc1	none
N/C(=N\S(=O)(=O)c1ccc(Cl)cc1)N1CCSCC1	Dicer inh 3.6
O=C1CSC(c2cccnc2)N1c1c(F)cc(F)cc1F (configuration not stated)	none
N#CC1=C(N)Oc2c(ccc3ccccc23)C1c1ccc(Cl)cc1 (configuration not stated)	none
NC(=O)c1sc2nc3c(cc2c1N)CCCC3	none
CC1CCN(Cc2cc(Cl)c(O)c3ncccc23)CC1	none
O=C(O)c1ccc2c(c1)C1C=CCC1C(c1ccc(Cl)cc1)N2 (configuration not stated)	none
Cc1ccc2c(c1C)NC(=O)CC(c1ccccc1O)=N2	none
CCCCCCn1cnc2c(sc3nc4c(cc32)COC(C)(C)C4)c1=O	none
